Paper PMC6212790, “How bacterial xenogeneic silencer rok distinguishes foreign from self DNA in its resident genome”
Whole data set: some 33,000 sequences, median “e-score” near -0.037, cut for the highest 2% near 0.34. The sample as a whole holds a higher share of the highest values than the screen did.

target: T1, GST-Rok (full length) (Bacillus subtilis subsp. subtilis str. …, UniProt O34857 1-191); assay: protein binding microarray; Rok is a gene silencer of Bacillus subtilis; high values mean tight binding; settings: protein: recombinant; tags: GST (pTH5325, pDEST15-Magic modified); dsDNA, one strand shown
T1 sequence: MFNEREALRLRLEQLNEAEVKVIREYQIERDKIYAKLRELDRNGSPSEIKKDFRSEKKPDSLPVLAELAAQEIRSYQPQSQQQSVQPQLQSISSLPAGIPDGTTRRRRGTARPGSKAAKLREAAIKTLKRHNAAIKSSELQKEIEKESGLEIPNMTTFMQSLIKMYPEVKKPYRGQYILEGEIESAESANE
Summary of the method: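 Every oligonucleotide joins a 25-mer constant primer to a 35-mer variable part drawn from a de Bruijn sequence of order 10, so each non-palindromic 8-mer appears at least 32 times and each palindromic 8-mer 16 times. The preference for every 8-mer is reported as a unitless, rank-based enrichment score (E-score). This score spans 0.5 for the most favored 8-mer to −0.5 for the most disfavored.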

Row | Sequence | binding signal
1 | AGGAATTC | -0.159 E-score
2 | GACCAGTA | 0.0441 E-score
3 | TCTATTCA | 0.0926 E-score
4 | ACCATGCG | -0.0629 E-score
5 | CACTACAA | 0.143 E-score
6 | AACTTAAG | 0.0622 E-score
7 | CTGCTTTA | 0.0813 E-score
8 | CAAATTAC | 0.356 E-score
9 | GATTCTAC | 0.393 E-score
10 | AGTCAGCC | -0.00495 E-score
11 | CGAGGTCC | -0.0704 E-score
12 | AGAGCTGC | -0.0428 E-score
13 | GTTAGGTA | 0.191 E-score
14 | AGTTTCTA | 0.402 E-score
15 | ATAATACC | 0.174 E-score
16 | AACGGTCT | -0.0396 E-score
17 | ACGGAGCG | -0.13 E-score
18 | ACTAGTAT | 0.422 E-score
19 | GACAGAAC | -0.0014 E-score
20 | ACATATTA | 0.345 E-score
21 | AGAATGTA | 0.201 E-score
22 | GATATCAA | 0.208 E-score
23 | AAGGTAGG | 0.133 E-score
24 | CATTAGTA | 0.227 E-score
25 | ATTACCTC | 0.167 E-score
26 | ATAGTTTC | 0.398 E-score

Row | Sequence | binding signal
27 | GTGATATA | 0.25 E-score
28 | AAGCCTCT | -0.124 E-score
29 | CGTAGTTC | 0.255 E-score
30 | CCATCCGC | -0.114 E-score
31 | CACGTCAA | 0.00857 E-score
32 | ATAGGTCA | 0.156 E-score
33 | GAGCTGCA | -0.0813 E-score
34 | ATAATAAT | 0.372 E-score
35 | ACCGGCAG | -0.0541 E-score
36 | ATTTTTAC | 0.335 E-score
37 | GTCTACAA | 0.11 E-score
38 | GTAGTTCA | 0.217 E-score
39 | AGCTATAA | 0.25 E-score
40 | GTATACGA | 0.179 E-score
41 | CATGTAGC | 0.384 E-score
42 | ATTAAATG | 0.0625 E-score
43 | AGGAGGAA | -0.159 E-score
44 | GATACCTA | 0.34 E-score
45 | TAATAGTA | 0.401 E-score
46 | GGTATAAC | 0.313 E-score
47 | CAATTCTA | 0.278 E-score
48 | TATAACCA | 0.27 E-score
49 | TAGTATAA | 0.404 E-score
50 | GATGAACC | -0.136 E-score
51 | ACGTCATA | 0.128 E-score
52 | AACTAATA | 0.357 E-score

Row | Sequence | binding signal
53 | TTATACAA | 0.294 E-score
54 | AACAGTAA | 0.294 E-score
55 | GACCCAGA | -0.174 E-score
56 | ATGCATTG | 0.0725 E-score
57 | TAATGGTA | 0.387 E-score
58 | CTAGGTGA | -0.041 E-score
59 | GTGGGTAA | 0.142 E-score
60 | ATTGGTAG | 0.371 E-score
61 | ACTTACTA | 0.306 E-score
62 | AGTTTGAC | -0.0534 E-score
63 | AGTACGAT | 0.134 E-score
64 | AATACTAC | 0.419 E-score
65 | CGTTCGGA | -0.107 E-score
66 | ATAGGTGA | 0.0572 E-score
67 | CTCTATTC | 0.00987 E-score
68 | AGTTACTG | 0.207 E-score
69 | CGAAATTC | 0.341 E-score
70 | TAACTACA | 0.441 E-score
71 | TCCAGAAA | -0.00865 E-score
72 | GAGGCATC | -0.172 E-score
73 | CGTACTGC | 0.0418 E-score
74 | AAAAAGTT | 0.0934 E-score
75 | CGATATAA | 0.357 E-score
76 | GCTATCAC | 0.244 E-score
77 | CATATACA | 0.258 E-score
78 | AGGTAATC | -0.0361 E-score

Row | Sequence | binding signal
79 | AGTTAGAT | 0.162 E-score
80 | AATATTCC | 0.131 E-score
81 | ACGCTCCT | -0.000812 E-score
82 | TAATTCAA | 0.105 E-score
83 | GATAGACA | -0.0476 E-score
84 | TGCCAGCA | 0.156 E-score
85 | GTTATACA | 0.213 E-score
86 | TCGATTAA | 0.142 E-score
87 | ACCTTAGA | 0.00282 E-score
88 | CTATTGTC | -0.0651 E-score
89 | CTAGTTCA | 0.152 E-score
90 | GAACCTAC | 0.15 E-score
91 | AGCTAGAT | 0.215 E-score
92 | ATGGGCTA | 0.0395 E-score
93 | AATTTACT | 0.384 E-score
94 | AAGTACTA | 0.389 E-score
95 | CCTATCAA | 0.161 E-score
96 | AAATATCA | 0.271 E-score
97 | TCCTATCA | 0.123 E-score
98 | CGGAGCCG | -0.191 E-score
99 | AAACAGGA | 0.00183 E-score
100 | TACTAGCA | 0.243 E-score
101 | TATAGAAA | 0.363 E-score
102 | GTTGGCGA | -0.0273 E-score
103 | AATCTACA | 0.326 E-score
104 | GCAGTTTA | 0.0849 E-score

Row | Sequence | binding signal
105 | AGATATCT | 0.399 E-score
106 | ACTAGTGA | 0.172 E-score
107 | CCTCTTGA | -0.196 E-score
108 | GTGTAGTA | 0.379 E-score
109 | GATATAAA | 0.33 E-score
110 | GTAACTAA | 0.304 E-score
111 | ATTATACA | 0.363 E-score
112 | ATTTTTAA | -0.0198 E-score
113 | ACATATAT | 0.378 E-score
114 | AGGCTGTA | 0.00795 E-score
115 | CTCTAAAC | 0.0676 E-score
116 | ATATCTAA | 0.371 E-score
117 | AATTGTGT | 0.149 E-score
118 | ACTAATAG | 0.227 E-score
119 | TAGTACTA | 0.44 E-score
120 | ACCATAGT | 0.207 E-score
121 | CGAGTTAA | 0.153 E-score
122 | GACAAATC | -0.0534 E-score
123 | AAATTCTA | 0.402 E-score
124 | GTTATGTA | 0.269 E-score
125 | CTTAGGTC | 0.00712 E-score
126 | AGAAAGTC | 0.121 E-score
127 | AAGAAGAG | -0.106 E-score
128 | AAAATTAC | 0.248 E-score
129 | ACTTTCTC | 0.0817 E-score
130 | ATACCATA | 0.286 E-score

Row | Sequence | binding signal
131 | CACTAAGC | -0.0899 E-score
132 | GTACGGTA | 0.232 E-score
133 | CATAGATA | 0.3 E-score
134 | AGAAATTC | 0.228 E-score
135 | CCCATGTA | 0.12 E-score
136 | AAATGATT | -0.0952 E-score
137 | ACTAATTA | 0.438 E-score
138 | AATAGATT | 0.388 E-score
139 | ACCGAGCA | -0.0882 E-score
140 | ATGAATTG | 0.0516 E-score
141 | GGAAGCTA | 0.285 E-score
142 | ACTAGACC | -0.00464 E-score
143 | TATAGTCA | 0.159 E-score
144 | ATACCTAC | 0.351 E-score
145 | GAGACTGA | 0.0243 E-score
146 | ATCGTCCA | -0.0609 E-score
147 | GTAACTCA | 0.22 E-score
148 | AACCTACG | 9.3e-05 E-score
149 | ACAAGACG | -0.0878 E-score
150 | GACTTTCA | -0.125 E-score
151 | CTGAACTA | 0.203 E-score
152 | ACAATATA | 0.298 E-score
153 | GATAGTTA | 0.391 E-score
154 | CGTAAATC | 0.0869 E-score
155 | AAGGTAGT | 0.354 E-score
156 | ACATAGAT | 0.346 E-score

Row | Sequence | binding signal
157 | GACAAACA | 0.0661 E-score
158 | GGTAGAGA | 0.0752 E-score
159 | GCGATAAA | 0.182 E-score
160 | ATAGTTAC | 0.349 E-score
161 | CTATTAAA | 0.116 E-score
162 | AGCGGGGA | -0.076 E-score
163 | ATTACTAG | 0.398 E-score
164 | TCAGGACA | -0.136 E-score
165 | ACTATACA | 0.322 E-score
166 | AATAGTTG | 0.313 E-score
167 | CCGTAGAA | 0.32 E-score
168 | AATATATC | 0.412 E-score
169 | CTACAACA | 0.343 E-score
170 | CTATAAGC | 0.113 E-score
171 | ACGATATA | 0.298 E-score
172 | GTCTGGCA | -0.182 E-score
173 | GCATTAGA | 0.129 E-score
174 | CCAACTGC | -0.00979 E-score
175 | GATTTACA | 0.345 E-score
176 | GCCGATGA | -0.108 E-score
177 | ACATATTG | 0.148 E-score
